Hits are enriched below; roughly 21% of the tested compounds scored in any of these assays.
SARS PLpro yeast – SARS-CoV PLP inhibition in yeast. 330,000 tested, 0.19% active. AID 485353. S. cerevisiae expressing SARS-CoV PLpro, growth rescue. Potency, µM (titrated, usually from 32.9 µM), usual class: activators; calls by dose curve; also: nearly all actives have a fitted effect of over 55% in size
CHX counter – counter-screen hit for Shiga toxin inhibitors, cycloheximide. max response, %. cell reporter, cycloheximide protein synthesis inhibition counterscreen. AID 2314. 300,000 tested, 12% active; in the data active = max response mostly above about 13%, no sharp cut-off; inactive = mostly below about 14%; also: read at 38.3 µM for the half of the compounds with a filed dose
NS1 function inh – inhibitors of influenza NS1 protein function | 270,000 tested, 0.4% active | AID 2326 | Potency, µM (top dose mostly 46.1 µM); calls by dose curve; also: actives are rising curves; nearly all actives have a fitted effect of over 50% in size
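OD600 was taken as the measure of yeast growth restored by compound in an NS1-expressing S. cerevisiae strain. Cells had been washed out of glucose medium and diluted 1:100 into galactose -URA medium, pH 6.0.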
Shiga inhibitor – inhibitors of Shiga toxin in Vero cells; Vero cells, Shiga toxin protein synthesis inhibition reporter; inhibition, % at 38.7 µM; 290,000 tested, 9.2% active; in the data active = inhibition mostly above about 28%, no sharp cut-off; inactive = mostly below about 43%
Pf growth 48h – inhibits P. falciparum growth in the first generation, 48 h. P. falciparum luciferase growth in erythrocytes, 48 h. Potency, µM (highest dose often 28.7 µM), actives largely listed as inhibitors. 310,000 tested, 5.9% active
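Here the parasites carry a stable luciferase gene and grow inside erythrocytes in Albumax-based RPMI medium with compound for one erythrocytic cycle. Activity is scored as loss of luminescent signal.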
Pf growth 96h – P. falciparum growth inhibition at 96 hours; P. falciparum luciferase reporter growth, 96 h; Potency, µM (top dose mostly 28.7 µM), hits mostly inhibitors; 320,000 tested, 6.9% active
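Parasite growth measured via integrated firefly luciferase reporter in P. falciparum. Infected erythrocytes at 2% hematocrit, 0.05% parasitemia final were treated 96 hours at 37 C under 5% CO2, and luminescence was read.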
A number is an active result; n = inactive; u = inconclusive; x = no result given; + = active, no number. Unless noted, calls follow the shape of the dose curve; as a rule, active = well fitted inhibition curve with a large enough effect; inconclusive = small, poorly fitted or top-dose-only effect, or another doubt; inactive = no such curve, though single readings can be large or run the other way.

SMILES	SARS PLpro yeast	CHX counter	NS1 function inh	Shiga inhibitor	Pf growth 48h	Pf growth 96h
Fc1ccccc1Oc1nc(-c2ccncc2)nc2ccccc12	n	n	n	n	u	3.29µM
O=C(CCl)c1ccc2[nH]c(=O)oc2c1	n	n	n	n	u	u
C=C1CCN(C(Cc2ccccc2)C(=O)O)S(=O)(=O)c2ccccc21 (stereo not given)	x	n	x	n	x	x
Cc1nc2c(C(=O)NCCc3ccccc3Cl)c[nH]n2c(=O)c1Cl	n	n	n	n	n	10.4µM
Cc1cc(Cl)ccc1OCC(=O)NN1C(=O)C2C3C=CC(C3)C2C1=O (stereo not given)	n	n	x	n	n	n
CCOC(=O)c1sc2ccccc2c1OC(=O)c1ccccc1OC	n	n	n	n	n	n
CNC(=S)N(Cc1ccc(OC)cc1)C1CC(=O)N(c2ccc(OC)cc2)C1=O (stereo not given)	n	n	n	n	n	u
COc1ccc(NC(=O)/C(=C/c2ccc(OC(C)=O)c(OC)c2)NC(C)=O)cc1	n	n	n	n	n	n
CCc1cccc(OCC(=O)Nc2cc(S(=O)(=O)N3CCOCC3)ccc2N2CCCC2)c1	n	n	n	n	u	8.28µM
CCOc1ccc(S(=O)(=O)N2CCC(C(=O)NCc3ccco3)CC2)cc1	n	n	n	n	9.3µM	n
O=C(NCc1ccccn1)Nc1ccccc1F	n	21	n	49	n	n
CCCCn1c(SCC(=O)NCc2ccco2)nc2c(sc3ccccc32)c1=O	n	n	n	n	x	n
COc1ccc(NS(=O)(=O)c2cccc(C(=O)NNC(=O)c3cccn3C)c2)cc1	n	n	n	n	n	n
CCOc1ncccc1C(=O)Nc1ccc(C)cn1	n	n	n	n	n	n
COc1cccc(-n2nnnc2SCC(=O)Nc2ccc(NC(C)=O)cc2)c1	n	n	n	n	n	n
CCOC(=O)Cc1nnc(NC(=O)c2cccc(OCC)c2)s1	n	n	n	n	n	u
Clc1cc(Br)ccc1OCCCNCc1ccccc1	n	n	n	n	n	n
COc1ccc(C(=O)NCC2OCCc3ccccc32)c(O)c1 (stereo not given)	n	23.5	n	46.9	u	x
Cc1ccc2c(C(=O)CN3CCN(C4CCCCC4)CC3)c(C)[nH]c2c1	n	n	n	n	2.6µM	n
CC(=O)Nc1ccc(S(=O)(=O)N2CCN(CCCOc3ccccc3Cl)CC2)cc1	n	n	n	n	x	6.6µM
CC1CC(C)CN(C(=S)Nc2ccc(SC(F)F)cc2)C1 (stereo not given)	n	n	n	n	n	n
CCc1ccc(OCc2ccc(C(=O)OC)o2)cc1	n	67.4	n	153.7	n	n
CC(=O)N1CCN(C2=NC(=O)/C(=C\c3cccs3)S2)CC1	n	n	n	n	n	n
CCOc1ccccc1Nc1nc(N)nc(CN(C)C2CCCCC2)n1	n	n	n	n	u	x
O=C(CC1C(=O)NCCN1Cc1cccc(F)c1F)NCCCC1CCCC1 (stereo not given)	n	n	n	n	n	u
SMILES	SARS PLpro yeast	CHX counter	NS1 function inh	Shiga inhibitor	Pf growth 48h	Pf growth 96h
CCOC(=O)Cn1nnc(-c2ccc(SC)cc2)n1	n	47	n	67	n	x
Cc1cccc2c(N=Nc3ccccc3)c(O)[nH]c12	n	64.9	n	57.1	n	n
CCN(CC)CC(=O)c1c[nH]c2ccccc12	n	n	n	n	n	2.94µM
CCC[C@H](CN[C@@H](CNC)[C@H](C)CC)NCCc1cc(C(F)(F)F)cc(C(F)(F)F)c1	n	n	n	n	4.1µM	2.1µM
CCCC(=O)Oc1ccc(-c2nccc(C(OC)OC)n2)cc1	n	n	x	51.9	n	n
COc1cc(OC)cc(-c2nnc(SCC(=O)Nc3cccc(C(=O)O)c3)s2)c1	n	n	x	n	n	n
Cc1cc(C)c(C)c(S(=O)(=O)N2CCN(C(=O)c3cc(=O)[nH]c4ccccc34)CC2)c1C	n	n	n	n	u	u
Cn1cc(CN2CCC(C(O)c3cccs3)CC2)c(-c2cccc(Cl)c2)n1 (stereo not given)	n	n	n	n	9.3µM	u
CC(C)OP(=O)(OC(C)C)C(Nc1ccccc1)c1cccnc1 (stereo not given)	n	n	n	n	n	n
O=C(N/N=C/c1ccccc1OCc1ccccc1)c1cccs1	n	42.1	n	+	n	n
CCn1c(NC(=O)c2ccccc2)nc2ccccc21	n	30.6	n	86.4	11.7µM	10.4µM
O=C(CSc1nnc(Nc2ccccc2F)s1)c1cc2ccccc2o1	n	n	n	n	n	n

Compound activity deposited in PubChem BioAssay by National Center for Advancing Translational Sciences (NCATS).
